Here are results for 17 molecules from article PMC5540273 (PLoS ONE, 2017).

Where “and” joins values, the source holds several entries; their conditions need not be identical. Equal values may be shown once. Read-outs that look alike come from different tables or passages of the source.

The test system of one assay is DDR2. Particulars: concentration: 1 μM, replicates: in singlicate, n = 1.
A further assay has as its system T1, DLK.
T1 construct: gene MAP3K12
Particulars: concentration: 1 μM, replicates: in singlicate, n = 1.

The test system of another assay is T2, DMPK2.
T2 construct: gene CDC42BPG
Particulars: concentration: 1 μM, replicates: in singlicate, n = 1.

The test system of the next assay is DMPK. The settings on record: concentration: 1 μM, replicates: in singlicate; n = 1.
The subject of another assay is T3, DRAK1.
T3 construct: gene STK17A
The settings on record: concentration: 1 μM, replicates: in singlicate; n = 1.

A further assay concerns T4, DRAK2.
T4 construct: gene STK17B
Particulars: concentration: 1 μM, replicates: in singlicate, n = 1.

For another assay, the system named is DYRK1A. The settings on record: concentration: 1 μM, replicates: in singlicate; n = 1.
In a further assay the test system is DYRK1B. The settings on record: concentration: 1 μM, replicates: in singlicate, n = 1.
The test system of a further assay is DYRK2. The settings on record: concentration: 1 μM, replicates: in singlicate; n = 1.
A further assay concerns EGFR. Particulars: concentration: 1 μM, replicates: in singlicate, n = 1.
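Also: KINOMEscan kinase panel screen.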

Turning to `COc1ccc(NC(=O)Nc2ccc(C)c(-c3ccc(C(=O)Nc4ccncc4)cc3)c2)cc1` [GSK1398475], the “%Inh” value in the assay with DDR2 came to 44%; in the assay on DLK, 0%; with DMPK2, 6%; with DMPK, 0%; in the assay with DRAK1 it was 5%; in the assay with DRAK2, 8%. The “%Inh” value in the assay with DYRK1A is recorded as 2%; in the assay with DYRK1B, 0%; with DYRK2, 6%; in the assay on EGFR, 33%.
In the case of `O=C(CCO)NCCn1ccc2ncnc(Nc3ccc(Oc4cccc(C(F)(F)F)c4)c(Cl)c3)c21`, the “%Inh” value in the assay with DDR2, with DLK, in the assay with DMPK2, in the assay with DMPK, in the assay with DRAK1 and in the assay with DRAK2 was 0% in each case. For the same molecule, the “%Inh” value in the assay on DYRK1A is 0%; with DYRK1B, 12%; with DYRK2 it was 0%; in the assay on EGFR it was 100%.
In the case of `Cn1cc(-c2ccc3c(c2)CCN3C(=O)Cc2cccc(C(F)(F)F)c2)c2c(N)ncnc21` [GSK2606414], the “%Inh” value in the assay on DDR2 is given as 74%; in the assay with DLK it was 23%; in the assay on DMPK2, 0%; in the assay with DMPK it was 30%; in the assay on DRAK1, 3%; in the assay on DRAK2 it was 0%. Besides, the “%Inh” value in the assay with DYRK1A was 16%; with DYRK1B, 0%; in the assay on DYRK2 it was 27%; in the assay with EGFR, 20%.
In the case of `O=c1cc(N2CCOCC2)nc2n(Cc3cccc(Cl)c3)ccn12` [GSK2296823], the “%Inh” value in the assay on DDR2, with DLK, with DMPK2, with DMPK, in the assay on DRAK1 and in the assay on DRAK2 was 0% in each case. For the same molecule, the “%Inh” value is recorded as 28% in the assay on DYRK1A, 0% in the assay with DYRK1B, 9% in the assay with DYRK2 and 20% in the assay with EGFR.
With `CS(=O)(=O)CCNCc1ccc(-c2ccc3ncnc(Nc4ccc(OCc5ccccc5)c(Cl)c4)c3c2)o1.Cl` [GW574783], the “%Inh” value in the assay with DDR2 amounted to 39%; with DLK it was 25%; in the assay on DMPK2, 2%; in the assay on DMPK, 16%; in the assay with DRAK1, 16%; in the assay on DRAK2 it was 0%. The “%Inh” value was 0% in the assay on DYRK1A, 0% with DYRK1B, 0% in the assay on DYRK2 and 100% in the assay with EGFR.
For the molecule `CC(C)(C)OC(=O)NC1CCCN(c2cc(-c3ccc4c(N)n[nH]c4c3)nc(N)n2)C1` (centres unmarked) [GSK2286096], the “%Inh” value was found to be 0% in the assay on DDR2; 2% with DLK; 0% in the assay on DMPK2; 0% in the assay on DMPK; 96.3% with DRAK1; 0% with DRAK2. The “%Inh” value with DYRK1A was 14%; in the assay with DYRK1B, 100%; in the assay with DYRK2, 80%; in the assay on EGFR, 27%.
Turning to `Fc1cccc(COc2ccc(Nc3ncnc4cc[nH]c34)cc2Cl)c1`, the “%Inh” value in the assay on DDR2 came to 0%; with DLK, 0%; with DMPK2, 16%; in the assay with DMPK it was 1%; with DRAK1 it was 55%; in the assay on DRAK2, 6%. The “%Inh” value with DYRK1A amounted to 8%; in the assay with DYRK1B, 25%; with DYRK2, 22%; in the assay with EGFR, 100%.
Consider `c1ccc(-c2ccc3c(-c4ccnc(Nc5ccc6c(c5)OCCO6)n4)cnn3n2)cc1` [GW818941], for which the “%Inh” value in the assay on DDR2 is 26%; in the assay with DLK, 0%; in the assay on DMPK2, 0%; with DMPK, 20%; in the assay with DRAK1, 15%; in the assay on DRAK2, 0%. Besides, the “%Inh” value in the assay on DYRK1A amounted to 8%; with DYRK1B, 16%; in the assay with DYRK2 it was 0%; with EGFR it was 14%.
With `Fc1ccc(Nc2nccc(-c3c(-c4ccc(Cl)cc4)nn4ncccc34)n2)cc1F` [GW829058], the “%Inh” value in the assay with DDR2 was 18%; in the assay on DLK, 20%; in the assay on DMPK2, 0%; with DMPK, 21%; in the assay with DRAK1 it was 5%; with DRAK2, 0%. In addition, the “%Inh” value in the assay on DYRK1A amounted to 0%; in the assay on DYRK1B, 11%; in the assay on DYRK2 it was 40%; in the assay with EGFR, 24%.
With `Cn1ccc2ncnc(Oc3ccc(NC(=O)Nc4cccnc4)c(Cl)c3)c21`, the “%Inh” value turned out to be 90.7% with DDR2; 0% in the assay on DLK; 0% with DMPK2; 0% with DMPK; 8% with DRAK1; 2% with DRAK2. Also, the “%Inh” value was determined as 0% in the assay on DYRK1A, 33% in the assay with DYRK1B, 14% in the assay with DYRK2 and 20% with EGFR.
In the case of `COc1ccc(-c2nc3n(c2-c2ccncc2)CCC3)cc1` [SKF-104493], the “%Inh” value in the assay with DDR2 (1 µM) is 31% and 51%; with DLK (1 µM), 0% and 20%; with DMPK2 (1 µM) it was 0% and 15%; with DMPK it was 0%; with DRAK1 it was 0%; in the assay with DRAK2 (1 µM), 2% and 0%. The “%Inh” value in the assay with DYRK1A is 0%; in the assay with DYRK1B (1 µM), 0% and 5%; with DYRK2 it was 0%; with EGFR (1 µM), 0% and 15%.
As for `Cc1cc(N2CCC(NS(=O)(=O)c3ccc(F)cc3)CC2)nc(Nc2cccc(C#N)c2)n1.O=C(O)C(F)(F)F` [GSK1653537], the “%Inh” value amounted to 7% with DDR2; 47% in the assay on DLK; 0% with DMPK2; 0% in the assay with DMPK; 3% with DRAK1; 0% in the assay on DRAK2. The “%Inh” value is on record as 32% with DYRK1A, 97.7% with DYRK1B, 5% in the assay with DYRK2 and 50% with EGFR.
As to `CC(=O)Nc1n[nH]c2ncc(-c3ccccc3)cc12` [SB-548492], the “%Inh” value with DDR2 came to 11%; in the assay with DLK it was 0%; with DMPK2, 0%; with DMPK it was 0%; in the assay with DRAK1, 20%; with DRAK2 it was 0%. Also, the “%Inh” value was 32% in the assay on DYRK1A, 0% with DYRK1B, 24% in the assay with DYRK2 and 3% in the assay with EGFR.
As for `CNc1nccc(-c2c(-c3ccc(F)cc3)ncn2C2CCN(C)CC2)n1` [SB-222903], the “%Inh” value was 58% in the assay with DDR2; 0% with DLK; 21% in the assay with DMPK2; 1% in the assay with DMPK; 0% in the assay on DRAK1; 0% in the assay on DRAK2. Besides, the “%Inh” value in the assay with DYRK1A is reported as 0%; in the assay with DYRK1B, 0%; in the assay on DYRK2, 0%; in the assay with EGFR, 8%.
In the case of `COc1cc2c(Nc3cccc(NC(=O)c4ccccc4)c3)ncnc2cc1OCCCN1CCOCC1` [GSK223810], the “%Inh” value amounted to 16% in the assay with DDR2; 13% with DLK; 0% with DMPK2; 0% with DMPK; 11% in the assay with DRAK1; 0% in the assay with DRAK2. Besides, the “%Inh” value in the assay on DYRK1A is on record as 0%; in the assay on DYRK1B, 15%; with DYRK2 it was 33%; in the assay on EGFR, 87%.
Regarding `Fc1cccc(COc2ccc(Nc3ncnc4sc(-c5ccc[nH]5)cc34)cc2Cl)c1` [GW707818], the “%Inh” value in the assay on DDR2 came out at 21%; in the assay on DLK, 40%; in the assay on DMPK2, 0%; with DMPK it was 0%; with DRAK1 it was 3%; with DRAK2, 0%. In addition, the “%Inh” value with DYRK1A was 0%; in the assay on DYRK1B it was 38%; in the assay with DYRK2, 8%; in the assay with EGFR, 100%.
Regarding `Cc1ccc(NC(=O)c2cccc(C#N)c2)cc1-c1ccc(C(=O)Nc2ccncc2)cc1` [GSK1398463], the “%Inh” value in the assay with DDR2 is 82%; in the assay with DLK it was 0%; in the assay with DMPK2 it was 6%; in the assay with DMPK, 0%; in the assay on DRAK1, 0%; with DRAK2, 1%. The “%Inh” value with DYRK1A was 31%; in the assay with DYRK1B it was 19%; in the assay with DYRK2, 19%; with EGFR it was 36%.
